Experimental data published in PubChem BioAssay AID1851 (National Center for Advancing Translational Sciences (NCATS), 2009).
Hit rate of the full screen: of about 16,000 compounds, about 5,700 (36%) were called active. About 24% were inconclusive and are not listed. The call rests on the fitted dose curve; in most records, active means well fitted curve in the direction sought with a large enough effect; inconclusive means small, poorly fitted or top-dose-only effect, or effect the other way; inactive means no such curve, though single readings can be large or run the other way. The list shows a part of the results.

Molecular target: Cytochrome P450 1A2 (Homo sapiens) (UniProt P05177)
Sequence (P05177 whole entry, looked up): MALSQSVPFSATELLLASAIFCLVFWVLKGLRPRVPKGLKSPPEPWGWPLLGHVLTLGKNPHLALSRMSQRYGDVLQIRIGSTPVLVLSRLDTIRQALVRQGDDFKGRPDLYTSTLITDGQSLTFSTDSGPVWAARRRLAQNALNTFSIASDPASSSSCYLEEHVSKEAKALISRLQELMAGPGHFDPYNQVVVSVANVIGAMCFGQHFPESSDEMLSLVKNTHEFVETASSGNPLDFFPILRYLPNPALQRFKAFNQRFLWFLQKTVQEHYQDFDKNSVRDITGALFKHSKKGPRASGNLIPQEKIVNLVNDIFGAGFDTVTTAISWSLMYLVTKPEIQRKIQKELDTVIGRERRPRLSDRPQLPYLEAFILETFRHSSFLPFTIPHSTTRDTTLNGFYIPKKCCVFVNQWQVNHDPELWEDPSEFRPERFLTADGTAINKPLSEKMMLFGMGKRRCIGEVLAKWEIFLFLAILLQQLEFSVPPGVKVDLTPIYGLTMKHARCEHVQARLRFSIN
Test: Cytochrome panel assay with activity outcomes
Settings: recombinant CYP, pro-luciferin dealkylation, luminescence, p450-cyp1a2; series mostly up to 57.1 µM; activity, negative = inhibition: at the top concentration
On the % scale 0 is the no-effect control and ±100 the full control effect.

activity, negative = inhibition, inactive:
CC(C)C(C(=O)O)N1C(=O)/C(=C/C=C/c2ccco2)SC1=S (stereo unspecified) -22%, Cc1ccc(C(=O)O[C@@H](C(=O)O)[C@@H](OC(=O)c2ccc(C)cc2)C(=O)O)cc1 (tested in a mixture with another compound) 0.639%, CCCCn1nnnc1SCC(=O)N1CCCC1 -28.1%, CC1CN(C(=O)CN2C(=O)NC3(CCCCCC3)C2=O)CC(C)O1 (stereo unspecified) -0.466%, Cc1ccc(C)c(-n2c(Cc3cc(=O)[nH]c(=O)[nH]3)nnc2SCC(=O)NCC2CCCO2)c1 (stereo unspecified) -2.07%, CC1Cc2ccccc2N1C(=O)C1CCCCN1S(=O)(=O)c1ccccc1 (stereo unspecified) -7.61%, O=C(O)Cc1cc(Cl)ccc1O -16.6% [at 11.4 µM], O=C(c1cnccn1)N1CCC2(CC1)CN(c1ccccn1)C2 -12.9%, CN(C)S(=O)(=O)c1ccc(NC(=O)COC(=O)c2ccccn2)cc1 -11.8%, Cc1ccc(NC(=O)CCN2C(=O)c3ccncc3C2=O)cc1 -35%, CC(C)COC[C@H](CN(Cc1ccccc1)c1ccccc1)N1CCCC1 5.78%, CCOCCCN1C(=O)CN(C2CCCCC2)C(=O)C1c1ccc(OCC)c(OC)c1 (stereo unspecified) 1.09%, O=C(Cn1cnc2ccccc21)NC(c1ccccc1)c1ccccc1 -4.72%, Cc1ccc(CS(=O)(=O)Cc2ccc(C(=O)NCC3CCCO3)o2)cc1 (stereo unspecified) -7.21%, C[C@](O)(c1ccccc1)c1nccc2ccccc12 -17.4% [at 11.4 µM], CCC(c1nnnn1CCOC)N1CCN(C(=O)c2ccco2)CC1 (stereo unspecified) 21.4%, CCCCCCCCOC1OC(CO)C(O)C(O)C1NC(C)=O (stereo unspecified) 9.81%, C[C@@H]1/C=C\CC(=O)OC[C@H](C)C(=O)N[C@@H](C)C(=O)OC1 -0.299% [at 11.4 µM], O=C(O)c1cc(=O)cc(C(=O)O)[nH]1 2.72%, COCCn1c(C)cc2c(c1=O)C(c1ccccc1F)C(C#N)=C(N)O2 (stereo unspecified) -8.82%, CCNc1ncc2nc(-c3ccc(OC)cc3)c(=O)n(Cc3ccc(F)cc3)c2n1 -16.1%, COc1ccc(S(=O)(=O)N2CCC(N3CCCCC3)CC2)cc1 8.73%, CO/N=C(\C(=O)N[C@@H]1C(=O)N2C(C(=O)O)=C(COC(N)=O)CS[C@@H]12)c1ccco1 -6.52% [at 25.6 µM], CC(C)NC(=O)N1CCN(c2ccncc2S(=O)(=O)N2CCOCC2)CC1 -4.14%, CS[C@]12C(=O)C[C@]3(C)[C@@H](CC[C@@]3(O)C(=O)CO)[C@@H]1CCC1=CC(=O)CC[C@]12C -24.3% [at 2.29 µM]

AC50, active:
COc1cccc(-c2ccc3ncnc(NC4CC4)c3c2)c1 200 nM, COc1ccc(NC(=O)CN2c3cccc4cccc(c34)S2(=O)=O)cc1 3160 nM, Clc1ccc(-c2ccnc(Oc3cc(Cl)ccc3Cl)n2)cc1 447 nM, CCCCC[C@H](O)c1cccc(OCc2ccc3ccccc3n2)c1 794 nM, O=C(CCN1C(=O)c2ccccc2C1=O)NC(=S)Nc1cccc(Cl)c1 3160 nM, COc1ccc2[nH]cc(CCNc3nc(-c4ccc(N(C)C)cc4)nc4ccccc34)c2c1 1260 nM, S=c1[nH]c2cc(Cl)ccc2s1 2000 nM, O=C1SC(c2ccccc2)=C/C1=C\N1CCCCC1 1000 nM, COc1cccc(CC(C(=O)Nc2cc(C)ccc2C)c2nn[nH]n2)c1OC (stereo unspecified) 3160 nM, CN(C)c1ncnc2ccc(-c3ccccc3C(F)(F)F)cc12 631 nM, Cc1ccc(/C=N/NC(=O)CSc2nc3ccccc3n2C)s1 2510 nM, COC(=O)c1ccccc1NC(=O)c1cc2nc(C3CC3)cc(C(F)(F)F)n2n1 1580 nM, CSC1(SC2=NCCN2)SC2(NCCN2)S1 398 nM, CN1CCN(c2ncc3nc(-c4cccs4)c(=O)n(C[C@H]4CCCO4)c3n2)CC1 12600 nM, C(=C1/CCCC2=C1Nc1ncnn1C2c1ccccc1)/c1ccccc1 (stereo unspecified) 10000 nM, COc1ccc(CNc2ccnc(-c3ccc(N(C)C)cc3)n2)c(OC)c1 3160 nM, COc1ccc(-c2nc3cnc(N(C)C)nc3n(Cc3cccs3)c2=O)cc1 1580 nM, CN(C)C(=O)CSC1c2ccccc2C(=O)N1c1ccccc1 (stereo unspecified) 12600 nM, CCOC(=O)c1cccc(NC(=O)COc2ccc([N+](=O)[O-])cc2)c1 12600 nM, Cn1c(SCC(=O)N/N=C/C=C\c2ccco2)nc2ccccc21 2000 nM, c1ccc(NCCSc2nc3ccccc3s2)cc1 501 nM
